# Measurements: ChEMBL document CHEMBL3988442, “University of Dundee, Small-Polar-MMV Screening Library” (2021)
# The whole screen tested about 69,000 compounds, of which about 1,000 (1.4%) showed an effect of 50% or more. Many of the other results were omitted from the sample, so strong results are more common in it than they were.
# Tested on: Leishmania donovani
# Assay: Leishmania intramacrophage assay
# Format: functional, organism-based
# Design: scale not given: in the data most compounds retested in dose-response had high values
smiles,measurement,setting,value
COc1ccccc1CNC(=O)N1CCCC(NS(C)(=O)=O)C1 (configuration not stated),Percent Effect,"30 µM, 30.03 µM",-10.5%
Br.O=C(O)c1csc(NCCc2ccccc2)n1,Percent Effect,"30.3 µM, […]",-6.16%
CC(C)n1cnnc1CNC(=O)c1cnn(-c2ccccc2)c1,Percent Effect,"30.3 µM, […]",5.112%
Cc1nn(C)c(C)c1NC(=O)CN1CCOC(Cn2cccn2)C1 (configuration not stated),Percent Effect,"30.3 µM, […]",7.584%
Cc1cc(NC(=O)CN2CCOC(CN(C)C)C2)n(C)n1 (configuration not stated),Percent Effect,"30.3 µM, […]",9.756%
Cc1nn(C)c(C)c1NC(=O)CN1CCOC(CN(C)C)C1 (configuration not stated),Percent Effect,"30.3 µM, […]",51.92%
CCC[C@@H]1CN(c2cncc(C(=O)N3CCOCC3)n2)C[C@H]1N(C)C,Percent Effect,"30.3 µM, […]",5.453%
FC(F)(F)CCc1ccnc(N2CCN(CCc3ccncc3)CC2)n1,Percent Effect,"30.3 µM, […]",-20.06%
NC(=O)c1cccc(CCNCc2cnc(-c3cccs3)s2)c1,Percent Effect,"30.3 µM, […]",8.667%
Cc1nn(C)c2ncnc(N3CCC(O)(CN4CCCC4)CC3)c12,Percent Effect,"30.3 µM, […]",8.338%
CC[C@@H](C)[C@H](NC(=O)CCn1cc(C(C)=O)c2ccccc21)C(=O)O,Percent Effect,"30.3 µM, […]",56.09%
CC(=O)c1cn(CCC(=O)N[C@H](C(=O)O)C(C)C)c2ccccc12,Percent Effect,"30 µM, 30.03 µM",8.027%
CC(=O)c1cn(CCC(=O)N[C@@H](CC(C)C)C(=O)O)c2ccccc12,Percent Effect,"30.3 µM, […]",32.27%
CCC1=N[C@@]2(CC[C@@H]3CN(CC4CC4)C[C@@H]32)C(=O)N1C.O=C(O)C(F)(F)F,Percent Effect,"30 µM, 30.03 µM",21.68%
CN1CCCC(N(C)S(=O)(=O)c2cccc3ncccc23)C1 (configuration not stated),Percent Effect,"30.3 µM, […]",59.16%
Cc1ccc2cccc(S(=O)(=O)N(C)C3CCCN(C)C3)c2n1 (configuration not stated),Percent Effect,"30.3 µM, […]",25.11%
CN(C1CCCN(c2ccccn2)C1)S(C)(=O)=O (configuration not stated),Percent Effect,"30.3 µM, […]",25.41%
O=C(CNc1cc(-n2cnnn2)ccc1F)NCc1ccccc1,Percent Effect,"30.3 µM, […]",43.45%
CCOc1ccccc1CCN1Cc2ncccc2C1=O,Percent Effect,"30.3 µM, […]",-1.003%
Cc1nn(C)c(Cl)c1C1CCCN1c1ncnc2sccc12 (configuration not stated),Percent Effect,"30 µM, 30.03 µM",51.25%
Cc1nn(C)c(C)c1C1CCCN1c1ncnc2sccc12 (configuration not stated),Percent Effect,"30.3 µM, […]",33.23%
COc1c(C2CCCN2c2ncnc3sccc23)c(C)nn1C (configuration not stated),Percent Effect,"30.3 µM, […]",26.6%
CC(=O)C(Cc1ccccc1)NC(=O)CSc1nccn1C1CC1 (configuration not stated),Percent Effect,"30.3 µM, […]",7.269%
CC(=O)N1CCC2(CCN(Cc3cccc(F)c3)CC2)CC1.O=C(O)C(F)(F)F,Percent Effect,"30.3 µM, […]",20%
CCC(=O)N1CCC2(CCN(Cc3cccc(F)c3)CC2)CC1.O=C(O)C(F)(F)F,Percent Effect,"30.3 µM, […]",2.147%
Cc1noc(C)c1CN1CCN(CC2CC2)c2ncccc2C1.O=C(O)C(F)(F)F.O=C(O)C(F)(F)F,Percent Effect,"30 µM, 30.03 µM",23.02%
Cc1noc(C)c1CN1CCN(Cc2cccnc2)c2ncccc2C1.O=C(O)C(F)(F)F.O=C(O)C(F)(F)F.O=C(O)C(F)(F)F,Percent Effect,"30.3 µM, […]",57.48%
Cc1noc(C)c1CN1CCO[C@H]2CN(Cc3cccc(F)c3)C[C@H]21.O=C(O)C(F)(F)F.O=C(O)C(F)(F)F,Percent Effect,"30.3 µM, […]",56.73%
Cc1noc(C)c1CN1CCC2(CCN(Cc3cccc(F)c3)CC2)C1.O=C(O)C(F)(F)F.O=C(O)C(F)(F)F,Percent Effect,"30.3 µM, […]",59.23%
Cc1noc(C)c1CN1CCN(Cc2ccncc2)c2ncccc2C1.O=C(O)C(F)(F)F.O=C(O)C(F)(F)F.O=C(O)C(F)(F)F,Percent Effect,"30 µM, 30.03 µM",-14.87%
Cc1noc(C)c1CN1CCO[C@H]2CN(C(=O)C3CCOCC3)C[C@H]21.O=C(O)C(F)(F)F,Percent Effect,"30.3 µM, […]",32.17%
Cc1noc(C)c1CN1CCO[C@H]2CN(Cc3ccc(F)cc3)C[C@H]21.O=C(O)C(F)(F)F.O=C(O)C(F)(F)F,Percent Effect,"30.3 µM, […]",23.07%
Cc1ccc(-c2nc(C(=O)N(C)CC(=O)N(C)C)cs2)c(C)c1,Percent Effect,"30.3 µM, […]",-31.91%
CCS(=O)(=O)N1CCC(NCC2CNc3cc(C)nn3C2)CC1 (configuration not stated),Percent Effect,"30.3 µM, […]",-7.273%
CC(=O)N1CC(=O)N(c2ccsc2)CC12CCN(Cc1ccoc1)C2 (configuration not stated),Percent Effect,"30.3 µM, […]",14.63%
CC1CN(C)CCN1C(=O)c1ccn(-c2cccc(F)c2)n1 (configuration not stated),Percent Effect,30 µM,3.559%
CCc1nnc(CNC2CCc3nc(C(C)C)nn3C2)o1 (configuration not stated),Percent Effect,"30.3 µM, […]",-6.024%
Cc1csc(-c2ccc(NC(=O)N3CCOCC3)cc2)n1,Percent Effect,"30.3 µM, […]",-0.9004%
Cc1csc(NC(=O)c2ccc(NC(=O)N3CCOCC3)cc2)n1,Percent Effect,"30.3 µM, […]",69.81%
Cc1csc(-c2cccc(NC(=O)N3CCOCC3)c2)n1,Percent Effect,"30.3 µM, […]",24.69%
COc1ccc2cc(CN(C)C(C)c3nc(C4CC4)no3)ccc2c1 (configuration not stated),Percent Effect,"30.3 µM, […]",57.64%
COc1ccc2cc(CN(C)C(C)c3nc(C(C)(C)C)no3)ccc2c1 (configuration not stated),Percent Effect,"30.3 µM, […]",20.66%
CC(c1nc(C2CC2)no1)N(C)Cc1ccc2c(c1)OCCO2 (configuration not stated),Percent Effect,"30.3 µM, […]",14.22%
CSCc1noc(CNC(=O)c2cc(C)c(C)[nH]c2=O)n1,Percent Effect,"30.3 µM, […]",20.7%
O=C(CN1CCC(Nc2ncccn2)CC1)Nc1ccccc1,Percent Effect,"30.3 µM, […]",51.04%
Cc1cnc(NC2CCN(CC(=O)Nc3ccccc3)CC2)nc1C,Percent Effect,"30.3 µM, […]",18.37%
COc1ccnc(NC2CCN(CC(=O)Nc3ccccc3)CC2)n1,Percent Effect,"30.3 µM, […]",-0.8363%
CCc1nnc(CN(CC)C(=O)C2CC(=O)N(C3CCCC3)C2)o1 (configuration not stated),Percent Effect,"30.3 µM, […]",-15.82%
Cc1nn(C)c(Oc2ccc(Cl)cc2)c1CN1CCOC(CN)C1 (configuration not stated),Percent Effect,"30.3 µM, […]",3.142%
Cc1nn(C)c(Oc2ccc(Cl)cc2)c1CN1CCC(CN)C1 (configuration not stated),Percent Effect,"30.3 µM, […]",74.8%
Cc1nn(C)c(Oc2ccc(Cl)cc2)c1CN1CC[C@H](CO)[C@@H](O)C1,Percent Effect,"30.3 µM, […]",9.933%
Cc1cccc(SC2CCN(C(=O)CCCS(N)(=O)=O)CC2)c1,Percent Effect,"30.3 µM, […]",24.28%
